Here are results for 38 compounds from PubChem BioAssay (Tox21).

The structures appear in SMILES notation. Records with an inconclusive call do not appear. A call without a number means that no potency is given here. Values without a mark were called inactive. Active and inactive are the calls of the source. Unless noted, calls follow the shape of the dose curve; as a rule, active = well fitted cell-killing curve with a large enough effect in the repeat runs; inconclusive = weak or mixed curves, or effect the other way; inactive = no such curve, though single readings can be large or run the other way.

One experiment in a line: qHTS assay to identify small molecule antagonists of the progesterone receptor (PR) signaling pathway - cell viability counter screen (AID 1346798). Also: nearly all actives have a fitted effect of over 50% in size. The following applies: PR-UAS-bla HEK293T viability, CellTiter-Glo luminescence, 16 h; series mostly up to 92.4 µM. Put shortly: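 PR-UAS-bla HEK293T cells, 3,000/well in 2% charcoal-stripped FBS medium, dosed with compounds plus R5020 agonist and incubated 16 h at 37C. Viability then measured in the same wells by CellTiter-Glo luminescence after 30 min at RT.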
A general note: Quantitative high-throughput screening tests each substance at several concentrations.
With `Cc1ccccc1N=C(N)N=C(N)N`, the Potency entry was “inactive”.
Same read-out and setting: the same measure for `FB(F)F`: “inactive”; for `CCCC(=O)O[C@]1(C(=O)CC)CC[C@H]2[C@@H]3CCC4=CC(=O)CC[C@]4(C)[C@H]3[C@@H](O)C[C@@]21C`: “inactive”.
As for `CCO[Si](OCC)(OCC)c1ccccc1`, the Potency result was “inactive”.
Still for that read-out and setting: under `Cc1cccc(C)c1NC(=O)CC12CCCN1CCC2` stands “inactive”; under `O=S(=O)(O)c1cc(O)c(O)c(S(=O)(=O)O)c1`, “inactive”; under `CC(C)C1CCC(O)CC1` (stereo unspecified), “inactive”.
Turning to `CC1=NN(c2cc(S(=O)(=O)O)ccc2Cl)C(=O)C1N=Nc1ccccc1` (stereo unspecified), the Potency result was “inactive”.
Consider `CC12CCC(C(=O)C1=O)C2(C)C` (stereo unspecified), for which the Potency entry was “inactive”.
Still for that read-out and setting: the same measure for `C=CN1CCCCCC1=O`: “inactive”.
On to `CCCCCCCCCCCCCCCCCCO`, for which the Potency entry was “inactive”.
Consider `CC(C)C(=O)OC(=O)C(C)C`, for which the Potency entry was “inactive”.
Take `[O-][n+]1cccc(CO)c1`: the Potency result was “inactive”.
Same read-out and setting: under `CCCCCC(=O)OCCc1ccccc1` stands “inactive”; under `CC(=O)NC(=O)c1ccccc1O`, “inactive”; under `COc1cc(C(=O)OC(COCCC(C)C)CN2CCOCC2)cc(OC)c1OC` (stereo unspecified), “inactive”.
Still for that read-out and setting: under `CO[Si](C)(OC)c1ccccc1` stands “inactive”.
Same read-out and setting: the same measure for `C=COC(=O)C(C)(CC)CCC(C)C` (stereo unspecified): “inactive”.
With `C=C[Si](OC(C)=O)(OC(C)=O)OC(C)=O`, the Potency result is “inactive”.
On the same count and under the same terms, under `COc1c(N2CCNC(C)C2)c(F)cc2c(=O)c(C(=O)O)cn(C3CC3)c12` (stereo unspecified) stands “inactive”; under `CC1(C)OC[C@@H](COC(=O)CCc2ccc(OC[C@@H](O)CNCCNC(=O)N3CCOCC3)cc2)O1`, “inactive”; under `C=CC(C)(CCC=C(C)C)OC(=O)CC` (stereo unspecified), “inactive”.
On the same count and under the same terms, the same measure for `c1ccc(Cc2ccccc2)cc1`: “inactive”.
Still for that read-out and setting: the same measure for `CC(C)(C#N)Nc1nc(Cl)nc(NC2CC2)n1`: “inactive”.
With `C=C(C)C(=O)OCC1CCCO1` (stereo unspecified), the Potency entry is “inactive”.
Take `CC(=O)Nc1ccc(OCC(O)CNC(C)C)cc1` (stereo unspecified): the Potency result is “inactive”.
Consider `CN(C)[C@@H]1C(=O)C(C(=O)NCN2CCCC2)=C(O)[C@@]2(O)C(=O)C3=C(O)c4c(O)cccc4[C@@](C)(O)C3C[C@@H]12` (stereo partly specified), for which the Potency entry is “inactive”.
For the compound `COc1cc(C(=O)NCc2ccc(OCCN(C)C)cc2)cc(OC)c1OC`, the Potency result is “inactive”.
On to `CCCC(C)C(=O)OCC` (stereo unspecified), for which the Potency result was “inactive”.
Consider `CCCCOC(=O)CCC(C)=O`, for which the Potency entry was “inactive”.
Still for that read-out and setting: the same measure for `CC(C#N)(CCC(=O)O)N=NC(C)(C#N)CCC(=O)O` (stereo unspecified): “inactive”; for `O=S(=O)(O)c1cccc2ccccc12`: “inactive”.
On the same count and under the same terms, the same measure for `CN(C)C(=O)Oc1cccc([N+](C)(C)C)c1`: “inactive”; for `CC(=O)N[C@H]1[C@H]([C@H](O)[C@H](O)CO)OC(C(=O)O)=C[C@@H]1N=C(N)N`: “inactive”.
For `CCN[C@@H]1C[C@H](N)[C@@H](OC2OC(CN)=CCC2N)[C@H](O)[C@H]1O[C@H]1OC[C@](C)(O)[C@H](NC)[C@H]1O` (stereo partly specified), the activity change, negative = cytotoxicity was 4.73% [at 0.348 µM].
`C=CC(=O)OCCCl`: the Potency entry was “inactive”.
For the compound `CCCc1nn(C)c2c(=O)[nH]c(-c3cc(S(=O)(=O)N4CCN(C)CC4)ccc3OCC)nc12`, the Potency entry is “inactive”.
Same read-out and setting: under `C[N+]12CCC(CC1)C(OC(=O)C(O)(c1ccccc1)c1ccccc1)C2` (stereo unspecified) stands “inactive”.

A further experiment in a line: qHTS assay to identify small molecule agonists of the progesterone receptor (PR) signaling pathway - cell viability counter screen (AID 1346799; calls by dose curve; also: nearly all actives have a fitted effect of over 45% in size). The following applies: PR-UAS-bla HEK293T viability, CellTiter-Glo luminescence, 16 h; series mostly up to 92.4 µM. Put shortly:
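Counter screen in the PR-UAS-bla HEK293T wells (2% charcoal-stripped FBS, 16 h compound exposure at 37 C) after the bla read. CellTiter-Glo added, 30 min at room temperature, luminescence read as cell viability.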
Take `Cc1ccccc1N=C(N)N=C(N)N`: the Potency entry is “inactive”.
Same read-out and setting: the same measure for `FB(F)F`: “inactive”; for `CCCC(=O)O[C@]1(C(=O)CC)CC[C@H]2[C@@H]3CCC4=CC(=O)CC[C@]4(C)[C@H]3[C@@H](O)C[C@@]21C`: “inactive”.
The same measure, in the same setting: under `CCO[Si](OCC)(OCC)c1ccccc1` stands “inactive”.
As for `Cc1cccc(C)c1NC(=O)CC12CCCN1CCC2`, the Potency result was “inactive”.
Turning to `O=S(=O)(O)c1cc(O)c(O)c(S(=O)(=O)O)c1`, the Potency entry is “inactive”.
Take `CC(C)C1CCC(O)CC1` (stereo unspecified): the Potency entry was “inactive”.
The same measure, in the same setting: under `CC1=NN(c2cc(S(=O)(=O)O)ccc2Cl)C(=O)C1N=Nc1ccccc1` (stereo unspecified) stands “inactive”.
`CC12CCC(C(=O)C1=O)C2(C)C` (stereo unspecified): the Potency entry is “inactive”.
As to `C=CN1CCCCCC1=O`, the Potency result is “inactive”.
The same measure, in the same setting: under `CCCCCCCCCCCCCCCCCCO` stands “inactive”; under `CC(C)C(=O)OC(=O)C(C)C`, “inactive”.
Take `[O-][n+]1cccc(CO)c1`: the Potency result was “inactive”.
`CCCCCC(=O)OCCc1ccccc1`: the Potency entry is “inactive”.
The same measure, in the same setting: the same measure for `CC(=O)NC(=O)c1ccccc1O`: “inactive”.
As for `COc1cc(C(=O)OC(COCCC(C)C)CN2CCOCC2)cc(OC)c1OC` (stereo unspecified), the Potency entry is “inactive”.
Consider `CO[Si](C)(OC)c1ccccc1`, for which the Potency result was “inactive”.
On to `C=COC(=O)C(C)(CC)CCC(C)C` (stereo unspecified), for which the Potency entry was “inactive”.
With `C=C[Si](OC(C)=O)(OC(C)=O)OC(C)=O`, the Potency entry is “inactive”.
For `COc1c(N2CCNC(C)C2)c(F)cc2c(=O)c(C(=O)O)cn(C3CC3)c12` (stereo unspecified), the Potency result was “inactive”.
On the same count and under the same terms, the same measure for `CC1(C)OC[C@@H](COC(=O)CCc2ccc(OC[C@@H](O)CNCCNC(=O)N3CCOCC3)cc2)O1`: “inactive”.
Consider `C=CC(C)(CCC=C(C)C)OC(=O)CC` (stereo unspecified), for which the Potency entry was “inactive”.
Regarding `c1ccc(Cc2ccccc2)cc1`, the Potency entry was “inactive”.
Take `CC(C)(C#N)Nc1nc(Cl)nc(NC2CC2)n1`: the Potency result is “inactive”.
The same measure, in the same setting: the same measure for `C=C(C)C(=O)OCC1CCCO1` (stereo unspecified): “inactive”.
Same read-out and setting: the same measure for `CC(=O)Nc1ccc(OCC(O)CNC(C)C)cc1` (stereo unspecified): “inactive”; for `CN(C)[C@@H]1C(=O)C(C(=O)NCN2CCCC2)=C(O)[C@@]2(O)C(=O)C3=C(O)c4c(O)cccc4[C@@](C)(O)C3C[C@@H]12` (stereo partly specified): “inactive”; for `COc1cc(C(=O)NCc2ccc(OCCN(C)C)cc2)cc(OC)c1OC`: “inactive”.
The same measure, in the same setting: the same measure for `CCCC(C)C(=O)OCC` (stereo unspecified): “inactive”; for `CCCCOC(=O)CCC(C)=O`: “inactive”; for `CC(C#N)(CCC(=O)O)N=NC(C)(C#N)CCC(=O)O` (stereo unspecified): “inactive”.
In the case of `O=S(=O)(O)c1cccc2ccccc12`, the Potency entry was “inactive”.
Consider `CN(C)C(=O)Oc1cccc([N+](C)(C)C)c1`, for which the Potency entry is “inactive”.
The same measure, in the same setting: under `CC(=O)N[C@H]1[C@H]([C@H](O)[C@H](O)CO)OC(C(=O)O)=C[C@@H]1N=C(N)N` stands “inactive”.
Regarding `CCN[C@@H]1C[C@H](N)[C@@H](OC2OC(CN)=CCC2N)[C@H](O)[C@H]1O[C@H]1OC[C@](C)(O)[C@H](NC)[C@H]1O` (stereo partly specified), the activity change, negative = cytotoxicity is -2.08% [at 0.349 µM].
On to `C=CC(=O)OCCCl`, for which the Potency result is “inactive”.
Still for that read-out and setting: under `CCCc1nn(C)c2c(=O)[nH]c(-c3cc(S(=O)(=O)N4CCN(C)CC4)ccc3OCC)nc12` stands “inactive”.
As for `C[N+]12CCC(CC1)C(OC(=O)C(O)(c1ccccc1)c1ccccc1)C2` (stereo unspecified), the Potency result was “inactive”.
